In the supplement of paper PMC6288085:
Counter-ions that a name gives are not always drawn. ± gives the uncertainty stated by the source.

tested on: Caenorhabditis elegans N2; assay: food intake (mean delta OD600 / animal over 72 h) with 50 uM loxapine co-treatment (OD600 units per animal); higher = more food eaten (less suppression of loxapine-induced hyperphagia); details: first compound 33 µM, loxapine concentration 50 µM
Description: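 C. elegans N2 adults (FUDR-sterilised, day 1) in 96-well plates fed gamma-irradiated bacteria. Each library drug (MedChemExpress FDA-approved library) at 33 uM was combined with loxapine at 50 uM. Food intake was measured as bacterial clearance: the change in OD600 from day 1 to 72 h, normalised per animal (mean over 14-21 wells of about 10-12 worms). Drugs flagged for bacterial lysis or sickness were excluded by the authors.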

Compound | food intake
CC(C)(Oc1ccc(CCNC(=O)c2ccc(Cl)cc2)cc1)C(=O)O [bezafibrate] + CN1CCN(C2=Nc3ccccc3Oc3ccc(Cl)cc32)CC1 [loxapine] | 0.0212 ± 0.0034
Cc1[nH]c(=O)c(C#N)cc1-c1ccncc1 [milrinone] + CN1CCN(C2=Nc3ccccc3Oc3ccc(Cl)cc32)CC1 [loxapine] | 0.0238 ± 0.0035
CCOCC(O)COc1ccc(NC(=O)CC[S+](C)C)cc1 (stereo not given) [Suplatast (tosilate)] + CN1CCN(C2=Nc3ccccc3Oc3ccc(Cl)cc32)CC1 [loxapine] | 0.0232 ± 0.0036
C1CCN2C[C@@H]3C[C@@H](CN4CCCC[C@@H]34)[C@H]2C1 [(-)-sparteine (sulfate pentahydrate)] + CN1CCN(C2=Nc3ccccc3Oc3ccc(Cl)cc32)CC1 [loxapine] | 0.0235 ± 0.0013
O=NN(CCCl)C(=O)NC1CCCCC1 [Lomustine] + CN1CCN(C2=Nc3ccccc3Oc3ccc(Cl)cc32)CC1 [loxapine] | 0.0248 ± 0.0039
COc1cc(OC)c(C(=O)CCCN2CCCC2)c(OC)c1 [buflomedil (hydrochloride)] + CN1CCN(C2=Nc3ccccc3Oc3ccc(Cl)cc32)CC1 [loxapine] | 0.0222 ± 0.0028
O=c1n(CCCN2CCN(c3cccc(Cl)c3)CC2)nc2ccccn12 [trazodone (hydrochloride)] + CN1CCN(C2=Nc3ccccc3Oc3ccc(Cl)cc32)CC1 [loxapine] | 0.0285 ± 0.035
COc1ccc2[nH]c([S@@+]([O-])Cc3ncc(C)c(OC)c3C)nc2c1 [Esomeprazole (magnesium trihydrate)] + CN1CCN(C2=Nc3ccccc3Oc3ccc(Cl)cc32)CC1 [loxapine] | 0.0226 ± 0.0041
CC(C)(C)C(=O)OCOP(=O)(COCCn1cnc2c(N)ncnc21)OCOC(=O)C(C)(C)C [Adefovir dipivoxil] + CN1CCN(C2=Nc3ccccc3Oc3ccc(Cl)cc32)CC1 [loxapine] | 0.0231 ± 0.0029
CCCc1nn(C)c2c(=O)[nH]c(-c3cc(S(=O)(=O)N4CCN(C)CC4)ccc3OCC)nc12 [sildenafil (citrate)] + CN1CCN(C2=Nc3ccccc3Oc3ccc(Cl)cc32)CC1 [loxapine] | 0.024 ± 0.0028
N=C(N)c1ccc(OCCCCCOc2ccc(C(=N)N)cc2)cc1 [pentamidine (isethionate)] + CN1CCN(C2=Nc3ccccc3Oc3ccc(Cl)cc32)CC1 [loxapine] | 0.0232 ± 0.0025
CO/N=C1\CN(c2nc3c(cc2F)c(=O)c(C(=O)O)cn3C2CC2)CC1CN (stereo not given) [gemifloxacin (mesylate)] + CN1CCN(C2=Nc3ccccc3Oc3ccc(Cl)cc32)CC1 [loxapine] | 0.023 ± 0.0032
CC(=O)OCC(=O)[C@@]1(O)CC[C@H]2[C@@H]3CCC4=CC(=O)CC[C@]4(C)[C@H]3C(=O)C[C@@]21C [cortisone (acetate)] + CN1CCN(C2=Nc3ccccc3Oc3ccc(Cl)cc32)CC1 [loxapine] | 0.0231 ± 0.0059
NS(=O)(=O)c1ccc(C(=O)O)cc1 [carzenide] + CN1CCN(C2=Nc3ccccc3Oc3ccc(Cl)cc32)CC1 [loxapine] | 0.0251 ± 0.0067
C[C@H](Cn1cnc2c(N)ncnc21)OCP(=O)(O)O [tenofovir] + CN1CCN(C2=Nc3ccccc3Oc3ccc(Cl)cc32)CC1 [loxapine] | 0.0219 ± 0.0044
COc1ccc(C(=O)NCc2ccc(OCCN(C)C)cc2)cc1OC [itopride (hydrochloride)] + CN1CCN(C2=Nc3ccccc3Oc3ccc(Cl)cc32)CC1 [loxapine] | 0.0294 ± 0.033
C=CCNC(N)=S [allylthiourea] + CN1CCN(C2=Nc3ccccc3Oc3ccc(Cl)cc32)CC1 [loxapine] | 0.0237 ± 0.003
CN1CC(=O)N2[C@H](c3ccc4c(c3)OCO4)c3[nH]c4ccccc4c3C[C@@H]2C1=O [tadalafil] + CN1CCN(C2=Nc3ccccc3Oc3ccc(Cl)cc32)CC1 [loxapine] | 0.0236 ± 0.0034
N=C(N)NC(=N)NCCc1ccccc1 [Phenformin (hydrochloride)] + CN1CCN(C2=Nc3ccccc3Oc3ccc(Cl)cc32)CC1 [loxapine] | 0.0236 ± 0.0019
CC(=O)OCC(CCn1cnc2cnc(N)nc21)COC(C)=O [famciclovir] + CN1CCN(C2=Nc3ccccc3Oc3ccc(Cl)cc32)CC1 [loxapine] | 0.0236 ± 0.0029

Compound | food intake
Cc1ncc([N+](=O)[O-])n1CC(C)O (stereo not given) [secnidazole] + CN1CCN(C2=Nc3ccccc3Oc3ccc(Cl)cc32)CC1 [loxapine] | 0.0205 ± 0.0035
CC(C)Cc1ccc(C(C)C(=O)O)cc1 (stereo not given) [ibuprofen] + CN1CCN(C2=Nc3ccccc3Oc3ccc(Cl)cc32)CC1 [loxapine] | 0.0222 ± 0.0021
CC(=O)C1C(=O)C=C(C)OC1=O (stereo not given) [dehydroacetic acid] + CN1CCN(C2=Nc3ccccc3Oc3ccc(Cl)cc32)CC1 [loxapine] | 0.0214 ± 0.0043
C=CC[N+]1([C@H]2C[C@H]3[C@@H]4CC[C@H]5C[C@H](O)[C@@H](N6CCOCC6)C[C@]5(C)[C@H]4CC[C@]3(C)[C@H]2OC(C)=O)CCCC1 [rocuronium (bromide)] + CN1CCN(C2=Nc3ccccc3Oc3ccc(Cl)cc32)CC1 [loxapine] | 0.0231 ± 0.0029
CC(=O)CCCCn1c(=O)c2c(ncn2C)n(C)c1=O [pentoxifylline] + CN1CCN(C2=Nc3ccccc3Oc3ccc(Cl)cc32)CC1 [loxapine] | 0.0226 ± 0.002
Cc1nc(C(=O)NCC(=O)O)c(O)c2ccc(Oc3ccccc3)cc12 + CN1CCN(C2=Nc3ccccc3Oc3ccc(Cl)cc32)CC1 [loxapine] | 0.0228 ± 0.0037
NC12CC3CC(CC(C3)C1)C2 [amantadine (hydrochloride)] + CN1CCN(C2=Nc3ccccc3Oc3ccc(Cl)cc32)CC1 [loxapine] | 0.0253 ± 0.003
CC(=O)N1CCN(c2ccc(OCC3COC(Cn4ccnc4)(c4ccc(Cl)cc4Cl)O3)cc2)CC1 (stereo not given) [ketoconazole] + CN1CCN(C2=Nc3ccccc3Oc3ccc(Cl)cc32)CC1 [loxapine] | 0.0239 ± 0.0034
CN(C)[C@@H]1C(O)=C(C(N)=O)C(=O)[C@@]2(O)C(O)=C3C(=O)c4c(O)cccc4[C@@](C)(O)[C@H]3C[C@@H]12 [Tetracycline (hydrochloride)] + CN1CCN(C2=Nc3ccccc3Oc3ccc(Cl)cc32)CC1 [loxapine] | 0.0228 ± 0.0038
O=c1[nH]c(=O)n([C@H]2C[C@H](O)[C@@H](CO)O2)cc1C(F)(F)F [trifluorothymidine] + CN1CCN(C2=Nc3ccccc3Oc3ccc(Cl)cc32)CC1 [loxapine] | 0.0216 ± 0.0028
NC(=O)c1ncn([C@@H]2O[C@H](CO)[C@@H](O)[C@H]2O)n1 [ribavirin] + CN1CCN(C2=Nc3ccccc3Oc3ccc(Cl)cc32)CC1 [loxapine] | 0.0212 ± 0.0037
Cc1cccc(-c2nn3c(c2-c2ccnc4ccc(C(N)=O)cc24)CCC3)n1 + CN1CCN(C2=Nc3ccccc3Oc3ccc(Cl)cc32)CC1 [loxapine] | 0.0252 ± 0.0052
N[C@@H]1CCCCN(c2c(F)cc3c(=O)c(C(=O)O)cn(C4CC4)c3c2Cl)C1 [besifloxacin (hydrochloride)] + CN1CCN(C2=Nc3ccccc3Oc3ccc(Cl)cc32)CC1 [loxapine] | 0.0227 ± 0.0056
Cc1cc(C2CCCCC2)n(O)c(=O)c1 [ciclopirox] + CN1CCN(C2=Nc3ccccc3Oc3ccc(Cl)cc32)CC1 [loxapine] | 0.0218 ± 0.0041
O=C(c1cc(Cc2n[nH]c(=O)c3ccccc23)ccc1F)N1CCN(C(=O)C2CC2)CC1 [olaparib] + CN1CCN(C2=Nc3ccccc3Oc3ccc(Cl)cc32)CC1 [loxapine] | 0.0205 ± 0.005
O=c1[nH]c(=O)n([C@H]2C[C@H](O)[C@@H](CO)O2)cc1I [idoxuridine] + CN1CCN(C2=Nc3ccccc3Oc3ccc(Cl)cc32)CC1 [loxapine] | 0.0176 ± 0.0026
CC(CN1c2ccccc2Sc2ccccc21)N(C)C (stereo not given) [promethazine (hydrochloride)] + CN1CCN(C2=Nc3ccccc3Oc3ccc(Cl)cc32)CC1 [loxapine] | 0.0219 ± 0.0024
CC1(C)O[C@@H]2C[C@H]3[C@@H]4CCC5=CC(=O)C=C[C@]5(C)[C@@]4(F)[C@@H](O)C[C@]3(C)[C@]2(C(=O)CO)O1 [triamcinolone (acetonide)] + CN1CCN(C2=Nc3ccccc3Oc3ccc(Cl)cc32)CC1 [loxapine] | 0.0224 ± 0.0033
CN(C)[C@@H]1C(O)=C(C(N)=O)C(=O)[C@@]2(O)C(O)=C3C(=O)c4c(O)ccc(Cl)c4[C@@H](O)[C@H]3C[C@@H]12 [demeclocycline (hydrochloride)] + CN1CCN(C2=Nc3ccccc3Oc3ccc(Cl)cc32)CC1 [loxapine] | 0.0207 ± 0.0035
Cn1c(=O)c2nc[nH]c2n(C)c1=O [theophylline] + CN1CCN(C2=Nc3ccccc3Oc3ccc(Cl)cc32)CC1 [loxapine] | 0.00971 ± 0.011
